Experimental data published in article PMC7862700, “An all-to-all approach to the identification of sequence-specific readers for epigenetic DNA modifications on cytosine”.

Experiments:
Assay in all cases: DAPPL (digital affinity profiling via proximity ligation, sequencing); 10 mM Tris-HCl pH 7.5, 50 mM NaCl, 1 mM DTT, 4% glycerol, room temperature, 30 min; GST-TFs on glutathione beads, 16-mer random dsDNA library, 0.1% formaldehyde crosslink after washing; high values mean tight binding
Conditions in all cases: protein: recombinant; tags: N-terminal GST; dsDNA, one strand shown
FLI1 = biological target: T1, FLI1 (Homo sapiens, UniProt Q01543 1-452)
T1 sequence: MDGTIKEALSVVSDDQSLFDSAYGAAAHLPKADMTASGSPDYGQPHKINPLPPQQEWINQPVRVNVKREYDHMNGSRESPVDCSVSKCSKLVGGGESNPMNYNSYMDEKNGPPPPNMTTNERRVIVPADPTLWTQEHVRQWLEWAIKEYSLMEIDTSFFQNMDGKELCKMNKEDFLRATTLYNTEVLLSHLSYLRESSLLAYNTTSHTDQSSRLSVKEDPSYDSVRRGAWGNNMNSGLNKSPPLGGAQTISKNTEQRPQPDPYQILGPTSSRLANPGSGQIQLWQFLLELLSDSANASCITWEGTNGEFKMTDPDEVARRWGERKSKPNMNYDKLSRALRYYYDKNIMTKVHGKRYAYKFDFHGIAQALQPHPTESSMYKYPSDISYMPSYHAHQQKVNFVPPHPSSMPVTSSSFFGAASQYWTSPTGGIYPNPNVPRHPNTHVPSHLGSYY
In short: (§1)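 Pools were built from human transcription factors expressed in yeast as GST fusions, captured on glutathione beads and DNA-barcoded, along with a tag-only sample. Incubation with 200 nmole of a 16-mer random double-stranded DNA library lasted 30 min at room temperature in Tris/NaCl/DTT/glycerol buffer, and was followed by washing, 0.1% formaldehyde crosslinking, proximity ligation, PCR amplification and Illumina NextSeq500 sequencing. Binding signal is the quotient of each hexamer's read frequency for a factor and its frequency for the tag-only sample.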

ELK1 = biological target: T2, ELK1 (Homo sapiens, UniProt P19419 1-428)
T2 sequence: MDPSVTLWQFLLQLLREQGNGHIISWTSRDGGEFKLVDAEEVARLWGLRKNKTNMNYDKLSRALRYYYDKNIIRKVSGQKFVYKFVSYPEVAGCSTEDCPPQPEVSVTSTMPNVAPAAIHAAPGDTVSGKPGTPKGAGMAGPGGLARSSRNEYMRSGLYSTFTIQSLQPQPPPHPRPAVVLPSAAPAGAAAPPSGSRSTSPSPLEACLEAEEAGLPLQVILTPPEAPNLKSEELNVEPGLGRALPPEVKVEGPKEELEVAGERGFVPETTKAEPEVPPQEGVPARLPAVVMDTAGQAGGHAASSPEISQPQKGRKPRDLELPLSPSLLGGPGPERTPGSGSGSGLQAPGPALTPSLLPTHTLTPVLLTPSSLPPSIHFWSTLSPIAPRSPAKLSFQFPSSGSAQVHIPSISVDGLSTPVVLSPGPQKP
In short: as §1

GABPA = biological target: T3, GABPA (Homo sapiens, UniProt Q06546 1-454)
T3 sequence: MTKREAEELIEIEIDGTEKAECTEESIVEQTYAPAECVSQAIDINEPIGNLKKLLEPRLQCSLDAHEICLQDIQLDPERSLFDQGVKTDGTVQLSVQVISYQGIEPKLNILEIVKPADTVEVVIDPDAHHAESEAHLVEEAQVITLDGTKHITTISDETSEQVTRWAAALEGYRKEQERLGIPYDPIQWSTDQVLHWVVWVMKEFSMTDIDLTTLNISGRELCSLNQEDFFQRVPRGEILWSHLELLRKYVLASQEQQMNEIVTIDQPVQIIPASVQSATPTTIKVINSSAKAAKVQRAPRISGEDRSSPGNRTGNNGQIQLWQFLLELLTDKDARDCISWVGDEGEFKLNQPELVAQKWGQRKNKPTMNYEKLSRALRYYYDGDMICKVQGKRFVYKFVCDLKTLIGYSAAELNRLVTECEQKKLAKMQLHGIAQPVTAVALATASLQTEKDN
In short: as §1

ERG = biological target: T4, ERG (Homo sapiens, UniProt P11308 1-479)
T4 sequence: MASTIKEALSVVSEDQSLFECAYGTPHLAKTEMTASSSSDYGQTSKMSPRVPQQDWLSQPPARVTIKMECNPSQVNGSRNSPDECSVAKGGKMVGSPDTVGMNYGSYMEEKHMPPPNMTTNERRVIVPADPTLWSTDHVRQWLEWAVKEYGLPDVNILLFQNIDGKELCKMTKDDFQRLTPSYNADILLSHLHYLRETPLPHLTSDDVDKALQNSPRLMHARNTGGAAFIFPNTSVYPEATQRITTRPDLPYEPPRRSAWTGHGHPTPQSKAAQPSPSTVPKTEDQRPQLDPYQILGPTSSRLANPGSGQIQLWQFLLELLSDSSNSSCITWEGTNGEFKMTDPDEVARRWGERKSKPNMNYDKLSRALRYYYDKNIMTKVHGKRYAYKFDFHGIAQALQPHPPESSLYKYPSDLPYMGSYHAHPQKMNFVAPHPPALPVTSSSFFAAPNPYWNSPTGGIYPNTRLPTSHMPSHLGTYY
In short: as §1

ELF1 = ELF1 (Homo sapiens, UniProt P32519 1-619)
Chain of ELF1 (P32519 whole entry): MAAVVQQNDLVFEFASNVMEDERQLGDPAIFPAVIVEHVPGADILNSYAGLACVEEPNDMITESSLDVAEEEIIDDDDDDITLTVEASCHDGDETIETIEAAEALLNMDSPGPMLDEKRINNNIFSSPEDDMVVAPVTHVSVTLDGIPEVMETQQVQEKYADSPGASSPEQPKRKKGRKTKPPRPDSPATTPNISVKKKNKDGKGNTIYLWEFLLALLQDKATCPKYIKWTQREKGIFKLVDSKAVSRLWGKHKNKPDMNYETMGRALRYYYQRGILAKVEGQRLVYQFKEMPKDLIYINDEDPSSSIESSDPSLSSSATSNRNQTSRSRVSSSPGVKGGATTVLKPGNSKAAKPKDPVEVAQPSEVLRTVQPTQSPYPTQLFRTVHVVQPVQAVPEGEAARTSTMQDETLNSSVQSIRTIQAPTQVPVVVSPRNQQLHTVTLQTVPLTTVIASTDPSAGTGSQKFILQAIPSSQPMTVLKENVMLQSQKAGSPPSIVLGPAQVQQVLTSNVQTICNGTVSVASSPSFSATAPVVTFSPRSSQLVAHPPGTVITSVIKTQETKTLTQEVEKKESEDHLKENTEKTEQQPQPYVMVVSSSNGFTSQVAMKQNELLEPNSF
In short: as §1

EHF = biological target: T5, EHF (Homo sapiens, UniProt Q9NZC4 1-300)
T5 sequence: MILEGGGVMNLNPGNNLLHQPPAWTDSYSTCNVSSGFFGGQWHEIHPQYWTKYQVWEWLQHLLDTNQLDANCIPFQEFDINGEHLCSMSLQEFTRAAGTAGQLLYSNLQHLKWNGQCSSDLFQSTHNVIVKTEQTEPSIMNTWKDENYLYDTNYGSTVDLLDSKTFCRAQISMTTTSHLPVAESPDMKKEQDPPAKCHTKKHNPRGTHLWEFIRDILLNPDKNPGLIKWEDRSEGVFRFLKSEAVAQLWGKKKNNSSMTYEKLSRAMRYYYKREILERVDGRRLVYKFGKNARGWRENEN
In short: as §1

SPI1 = SPI1 (Homo sapiens, UniProt P17947 1-270)
In short: as §1

SPIB = SPIB (Homo sapiens, UniProt Q01892 1-262)
Chain of SPIB (Q01892 whole entry): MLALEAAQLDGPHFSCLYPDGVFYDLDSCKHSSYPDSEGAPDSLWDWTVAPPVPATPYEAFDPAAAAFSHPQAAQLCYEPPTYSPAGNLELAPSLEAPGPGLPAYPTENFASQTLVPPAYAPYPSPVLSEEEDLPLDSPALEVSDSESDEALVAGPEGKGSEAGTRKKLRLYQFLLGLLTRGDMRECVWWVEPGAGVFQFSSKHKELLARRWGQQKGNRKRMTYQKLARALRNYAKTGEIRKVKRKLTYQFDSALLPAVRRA
In short: as §1

ELK3 = biological target: T6, ELK3 (Homo sapiens, UniProt P41970 1-407)
T6 sequence: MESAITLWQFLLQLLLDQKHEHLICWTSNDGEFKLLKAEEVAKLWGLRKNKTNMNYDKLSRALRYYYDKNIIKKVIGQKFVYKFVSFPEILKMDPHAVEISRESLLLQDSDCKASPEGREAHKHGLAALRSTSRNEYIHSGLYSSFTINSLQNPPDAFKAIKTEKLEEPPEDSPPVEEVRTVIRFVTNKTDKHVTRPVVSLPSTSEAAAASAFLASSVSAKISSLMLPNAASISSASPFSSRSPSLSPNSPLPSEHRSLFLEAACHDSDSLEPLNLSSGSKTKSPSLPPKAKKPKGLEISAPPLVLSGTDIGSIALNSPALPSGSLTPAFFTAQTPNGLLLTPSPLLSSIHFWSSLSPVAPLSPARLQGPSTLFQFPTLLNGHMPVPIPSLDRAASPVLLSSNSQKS
In short: as §1

Sequence	binding signal (FLI1)	binding signal (ELK1)	binding signal (GABPA)	binding signal (ERG)	binding signal (ELF1)	binding signal (EHF)	binding signal (SPI1)	binding signal (SPIB)	binding signal (ELK3)
GAATTG	1.15 fold enrichment (6-mer frequency, TF over GST control)	1.12 fold enrichment (6-mer frequency, TF over GST control)	1.09 fold enrichment (6-mer frequency, TF over GST control)	1.1 fold enrichment (6-mer frequency, TF over GST control)	1.11 fold enrichment (6-mer frequency, TF over GST control)	1.12 fold enrichment (6-mer frequency, TF over GST control)	1.17 fold enrichment (6-mer frequency, TF over GST control)	1.21 fold enrichment (6-mer frequency, TF over GST control)	1.21 fold enrichment (6-mer frequency, TF over GST control)
GTTTTC	1.19 fold enrichment (6-mer frequency, TF over GST control)	1.2 fold enrichment (6-mer frequency, TF over GST control)	1.23 fold enrichment (6-mer frequency, TF over GST control)	1.24 fold enrichment (6-mer frequency, TF over GST control)	1.15 fold enrichment (6-mer frequency, TF over GST control)	1.28 fold enrichment (6-mer frequency, TF over GST control)	1.17 fold enrichment (6-mer frequency, TF over GST control)	1.2 fold enrichment (6-mer frequency, TF over GST control)	1.23 fold enrichment (6-mer frequency, TF over GST control)
ACTCCA	1.15 fold enrichment (6-mer frequency, TF over GST control)	1.24 fold enrichment (6-mer frequency, TF over GST control)	1.29 fold enrichment (6-mer frequency, TF over GST control)	1.26 fold enrichment (6-mer frequency, TF over GST control)	1.21 fold enrichment (6-mer frequency, TF over GST control)	1.17 fold enrichment (6-mer frequency, TF over GST control)	1.23 fold enrichment (6-mer frequency, TF over GST control)	1.16 fold enrichment (6-mer frequency, TF over GST control)	1.17 fold enrichment (6-mer frequency, TF over GST control)
TCAATG	1.08 fold enrichment (6-mer frequency, TF over GST control)	1.13 fold enrichment (6-mer frequency, TF over GST control)	1.11 fold enrichment (6-mer frequency, TF over GST control)	1.1 fold enrichment (6-mer frequency, TF over GST control)	1.04 fold enrichment (6-mer frequency, TF over GST control)	1.04 fold enrichment (6-mer frequency, TF over GST control)	1.07 fold enrichment (6-mer frequency, TF over GST control)	1.11 fold enrichment (6-mer frequency, TF over GST control)	1.07 fold enrichment (6-mer frequency, TF over GST control)
TCTGGT	1.25 fold enrichment (6-mer frequency, TF over GST control)	1.29 fold enrichment (6-mer frequency, TF over GST control)	1.32 fold enrichment (6-mer frequency, TF over GST control)	1.33 fold enrichment (6-mer frequency, TF over GST control)	1.22 fold enrichment (6-mer frequency, TF over GST control)	1.21 fold enrichment (6-mer frequency, TF over GST control)	1.31 fold enrichment (6-mer frequency, TF over GST control)	1.21 fold enrichment (6-mer frequency, TF over GST control)	1.31 fold enrichment (6-mer frequency, TF over GST control)
TGTCCC	1.27 fold enrichment (6-mer frequency, TF over GST control)	1.35 fold enrichment (6-mer frequency, TF over GST control)	1.33 fold enrichment (6-mer frequency, TF over GST control)	1.38 fold enrichment (6-mer frequency, TF over GST control)	1.28 fold enrichment (6-mer frequency, TF over GST control)	1.32 fold enrichment (6-mer frequency, TF over GST control)	1.22 fold enrichment (6-mer frequency, TF over GST control)	1.36 fold enrichment (6-mer frequency, TF over GST control)	1.47 fold enrichment (6-mer frequency, TF over GST control)
CTCATA	1.39 fold enrichment (6-mer frequency, TF over GST control)	1.48 fold enrichment (6-mer frequency, TF over GST control)	1.36 fold enrichment (6-mer frequency, TF over GST control)	1.3 fold enrichment (6-mer frequency, TF over GST control)	1.38 fold enrichment (6-mer frequency, TF over GST control)	1.27 fold enrichment (6-mer frequency, TF over GST control)	1.43 fold enrichment (6-mer frequency, TF over GST control)	1.48 fold enrichment (6-mer frequency, TF over GST control)	1.34 fold enrichment (6-mer frequency, TF over GST control)
ATAGTT	1.18 fold enrichment (6-mer frequency, TF over GST control)	1.16 fold enrichment (6-mer frequency, TF over GST control)	1.16 fold enrichment (6-mer frequency, TF over GST control)	1.18 fold enrichment (6-mer frequency, TF over GST control)	1.16 fold enrichment (6-mer frequency, TF over GST control)	1.18 fold enrichment (6-mer frequency, TF over GST control)	1.11 fold enrichment (6-mer frequency, TF over GST control)	1.2 fold enrichment (6-mer frequency, TF over GST control)	1.11 fold enrichment (6-mer frequency, TF over GST control)
